Many of the other results were omitted from the sample, so hits are more common in it than they were.
Vaccinia mCherry = inhibitors of vaccinia virus infection (mCherry reporter signal); Vaccinia virus mCherry reporter infection, fluorescence; Potency, µM (top dose mostly 36.5 µM), hits mostly inhibitors; hit rate 0.63% among 310,000; AID 720579; calls by dose curve; tested in A549 cells; note: nearly all actives have a fitted effect of over 35% in size
MARV entry inh = blocks Marburg virus binding to or entry into cells; Marburg virus pseudotyped entry inhibition, cell reporter; Potency, µM (highest dose often 37.8 µM), most hits filed as inhibitors; hit rate 1.8% among 300,000; AID 540276; calls by dose curve; tested in HEK293 cells
Shiga inhibitor = blocks Shiga toxin action in Vero cells; Vero cells, Shiga toxin protein synthesis inhibition reporter; inhibition, % at 38.7 µM; hit rate 9.2% among 290,000; AID 2315; in the data active = inhibition mostly above about 28%, no sharp cut-off; inactive = mostly below about 43%
Vaccinia Venus = vaccinia inhibition (Venus reporter); Potency, µM (top dose mostly 36.5 µM), hits mostly inhibitors; Vaccinia virus Venus reporter expression, fluorescence; hit rate 0.46% among 330,000; calls by dose curve; tested in A549 cells; note: nearly all actives have a fitted effect of over 30% in size
CHX counter = affects cycloheximide protein synthesis inhibition readout, counter-screen. cell reporter, cycloheximide protein synthesis inhibition counterscreen. max response, %. hit rate 12% among 300,000; in the data active = max response mostly above about 13%, no sharp cut-off; inactive = mostly below about 14%; note: read at 38.3 µM for the half of the compounds with a filed dose
Lassa entry inh = inhibitors of Lassa virus binding or cell entry | AID 540256 | Potency, µM (series often up to 37.9 µM), hits mostly inhibitors | hit rate 1.2% among 300,000 | Lassa virus pseudotype entry inhibition, cell reporter; calls by dose curve; tested in HEK293 cells; note: nearly all actives have a fitted effect of over 50% in size
Hits are given with their value; 0 = inactive; ? = inconclusive; - = no result given; + = active, no number; [ ] = dose if it differs, or a comment.

SMILES	Vaccinia mCherry	MARV entry inh	Shiga inhibitor	Vaccinia Venus	CHX counter	Lassa entry inh
CCOC(=O)c1ccccc1N/C=C/C(=O)c1cccs1	0	?	155.9	0	74.1	0
C/C=C(\C)c1nnc(NC(=O)c2ccco2)s1	0	0	56	0	15	?
CCC(c1ccccc1)c1nc(-c2ccccn2)no1 (stereo not drawn)	-	?	0	0	0	0
CCCCN1C(C(=O)c2ccccc2)=C(OC(=O)CC)c2ccccc2S1(=O)=O	?	7.94µM	-	?	-	?
C=CCN1CN(S(=O)(=O)c2cccc(Cl)c2)c2nc3ccccc3nc21	-	-	0	-	20	-
COc1cc(C(=O)Nc2ccc(C(C)=O)cc2)c(Br)c(OC)c1OC	0	0	70.1	0	41.8	?
COc1ccc(C(=O)Nc2nnc(Cc3ccc(OC)c(OC)c3)s2)c(OC)c1	0	?	0	0	13.5	?
Cc1ccc2nc(=O)c(NNc3ccccc3)cnc2c1	-	0	0	-	23	0
COc1cc(/C=C2\CCC(C)C3=C(c4cc(OC)c(OC)c(OC)c4)C(C#N)=C(N)OC32)cc(OC)c1OC (stereo not drawn)	?	?	-	0	-	11µM
CC(C)(C)c1ccc(-c2nc3cc(NC(=O)c4cccc(Br)c4)ccc3o2)cc1	0	-	-	0	-	0
CCOC(=O)c1nc(-c2ccccc2)sc1C(C)=O	0	0	0	0	20.3	0
COc1cc(NC(=O)c2ccc(-c3nc(CSc4ccccc4)c(C)o3)cc2)cc(OC)c1	0[7.34 µM]	-	-	0[7.34 µM]	-	?
Cc1ccc(S(=O)(=O)NNC(=O)c2ccc(C(=O)N(c3ccccc3)c3ccccc3)cc2)cc1	0	-	-	0	-	-
Nc1ccc2c(c1)Cc1cc([N+](=O)[O-])ccc1-2	0	?	67	0	42	?
O=C(Nc1ccc2c(c1)C(=O)OC2)c1ccc(C(F)(F)F)cc1	0	0	0	0	0	0
COc1ccc(OCC(=O)N/N=C(\CCC(=O)O)c2cccs2)cc1	0	0	0	0	0	?
COc1ccc(CCNc2nc3c(c(=O)n(C)c(=O)n3C)n2Cc2ccccc2Cl)cc1OC	0	0	-	0	-	?
O=C(N/N=C/c1cc(Br)ccc1O)c1ccncc1	?	2.82µM	0	0	0	?
O=C(c1ccco1)N(Cc1cc2cc3c(cc2nc1N1CCOCC1)CCC3)CC1CCCO1 (stereo not drawn)	0	-	-	0	-	-
Clc1ccc(N2O[C@H]3C=C[C@@H]2C3)nc1	0	-	-	0	-	-
Cc1ccc(NC(=O)CCOc2ccccc2)cc1	0	-	62	0	54	0
O=c1[nH]c(-[n+]2ccc3ccccc3c2)c(/C=N/N=C(\[O-])c2ccccc2)s1	-	-	0	-	17	-
Cc1ccc([C@H]2C[C@H](c3cccs3)n3nc(N)nc3N2)cc1	-	0	-	-	-	-
CCOC(=O)C1CCCN(c2ncnc3c2cnn3-c2ccc(OC)cc2)C1 (stereo not drawn)	0	0	70.1	0	34.6	0
C=CCNc1ncnc2c1cnn2-c1ccc(Cl)cc1	0	?	52	0	33	0
SMILES	Vaccinia mCherry	MARV entry inh	Shiga inhibitor	Vaccinia Venus	CHX counter	Lassa entry inh
O=C(Oc1ccccc1)c1cc2ccccc2oc1=O	0	0	0	0	0	?
C/C(=N\Nc1ccc(Cl)c(C(=O)O)c1)c1ccc[nH]1	0	0	157	0	51	0
Cc1cccc(OCc2nc(CC(=O)Nc3ccc(Cl)cc3)cs2)c1	0	0	-	0	-	0
CC(=O)Nc1ccc(NC(=O)c2cc(-c3cc(C)c(C)cc3O)n[nH]2)cc1	0	0	0	0	0	0
CCOc1ccccc1Nc1nc2ccccc2[nH]1	0	0	0	0	17	0
O=[N+]([O-])c1ccc(O)c(/C=N/n2c(CO)nc3ccccc32)c1	0	-	0	0	0	-
C=CCn1c(C)csc1=Nc1ccccc1C	0	0	0	0	30	?
Cc1csc(NC(=O)c2cccnc2Cl)n1	0[7.34 µM]	?	-	0[7.34 µM]	-	0
COc1ccccc1-c1noc(-c2ccc(NC3CCCC3)c([N+](=O)[O-])c2)n1	0	0	-	0	-	0
O=C(Nc1ccc([N+](=O)[O-])cn1)c1ccc2c(c1)OCO2	0	?	68	0	31	0
CCOc1ccc(NC(=O)NCc2cccn2C)cc1	0	?	0	0	0	0
CCOc1cc(/C=C2\NC(=S)N(c3c(C)n(C)n(-c4ccccc4)c3=O)C2=O)ccc1O	0	0	0	0	0	0
COc1cccc([C@@H]2[C@@H](C)CC[C@@H]3C(=O)NC[C@H](O)CN32)c1	-	0	-	-	-	-
O=C(COc1ccccc1)Nc1ncn[nH]1	-	0	46	-	21	-
O=[N+]([O-])c1cc(/C=N/OCc2c(Cl)cccc2Cl)ccc1N1CCOCC1	-	0	0	-	19	?
CC(=O)c1ccc(-c2cnc3c(NC=O)cc(-c4cnn(C)c4)cn23)cc1	0	-	-	0	-	-
CN(C)c1ccc(/C=N/NC(=O)CCCCCNC(=O)c2ccccc2)cc1	0	0	59.9	0	55.5	0
O=C(Nc1ccc(Cl)cc1)Nc1cccnc1	0	0	55	0	37	0
CC(=O)Nc1ccc(S(=O)(=O)NCCC(=O)NNC(=O)c2ccncc2)cc1	0	0	-	0	-	0
COc1ccc(Cl)cc1-c1cc2c(c(OC)c1)OCCN(Cc1cccn1-c1nccs1)C2	0	-	-	0	-	-
CN(C)S(=O)(=O)c1cc(NC(=O)CN2CCN(c3ccc(O)cc3)CC2)ccc1Cl	0	?	0	0	0	?
CC(C)CNC(=O)CSc1ccc(Cl)cc1	-	0	0	0	14	0
CN(C)S(=O)(=O)N1CCN(S(=O)(=O)c2ccc(F)cc2)CC1	0	0	0	0	0	0
CN=C1S/C(=C\c2ccc(Cl)cc2)C(=O)N1C	0	0	0	0	0	0
O=C(Nc1ccc([N+](=O)[O-])cn1)c1cccnc1	0	0	-	0	0	0
SMILES	Vaccinia mCherry	MARV entry inh	Shiga inhibitor	Vaccinia Venus	CHX counter	Lassa entry inh
CC(=O)N(C)c1ccc(N=Nc2c(C)[nH]n(-c3ccccc3)c2=O)cc1	-	-	0	-	0	-
Cc1ccc(N(C)C(=O)c2noc3c2CCCCC3)cc1C	0	-	-	0	-	0
O=C(CNS(=O)(=O)c1cccs1)N1CCc2ccccc2C1	-	?	55	0	48	0
COc1cccc(NS(=O)(=O)c2ccc3[nH]cc(C(=O)NCCc4ccccc4)c(=O)c3c2)c1	0	0	-	0	-	0
COc1ccc(-c2noc(C3CCCN(C(=O)c4cccc(C)c4)C3)n2)cc1 (stereo not drawn)	-	-	-	-	0	-
O=C(N/N=C/C=C\c1ccco1)c1cccs1	0	?	82	0	29	0
CC(=O)N1CCc2c(sc(NC(=O)C3COc4ccccc4O3)c2C(N)=O)C1 (stereo not drawn)	0	0	0	0	31.4	0
COc1ccc2nc(N(Cc3cccnc3)C(=O)C3CCCCC3)sc2c1	0	-	-	0	-	0
CC(=O)Nc1c(O)cc(Br)c2nonc12	0	-	-	0	-	-
Cc1ccc(Oc2ccc(NC(=O)c3ccco3)cc2)cc1	-	?	99	-	67	?
S=c1[nH]ncn1/N=C/c1ccc(N2CCOCC2)cc1	-	0	32.3	-	25.9	0
O=S(=O)(Nc1cc(F)ccc1F)c1ccc2[nH]c3c(c2c1)CCCC3	0	-	-	0	-	0
COc1ccc(Nc2nc3ccccc3n3cnnc23)cc1Cl	0	0	0	0	35	0
CCOc1ccc(C(=O)NCC(=O)Nc2ccc(N3CCOCC3)cc2)cc1OCC	-	-	124	-	21	-
